Source: PubChem BioAssay AID1159580 (chemical genetic matrix, 2015)
Where “and” joins values, the source holds several entries; their conditions need not be identical. Equal values may be shown once. About 2,000 (36%) of roughly 5,500 compounds were called active. Inconclusive results (about 18%) are left out. No stated cut-off is given here; in the data, active means normalized growth mostly below about 0.91 (no sharp cut-off); inconclusive means no clear call, values can overlap the other calls; inactive means mostly above about 0.92. Some of the results follow.

Assay: chemical genetic growth profiling, strain panel (AID 1159580);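 further: tested at 20 µM; growth read once vehicle control cultures reached saturation at 30 °C; 1 = growth at the plate median or of vehicle wells; lower values mean less growth of the strain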
Details: S. cerevisiae deletion strains, growth OD

Measured: normalized growth

CC1(C)CC[C@]2(C)CC[C@]3(C)C(=CCC4[C@@]5(C)CC[C@H](O)C(C)(C)C5CC[C@]43C)C2C1 (stereo partly specified)
inactive: locus YAL021C, strain ccr4, hits give low values 0.992 | locus YAL026C, strain drs2, hits give low values 1 | locus YAL030W, strain snc1, hits give low values 0.988 | locus YBL061C, strain skt5, hits give low values 0.986 | locus YBR009C, strain hhf1, hits give low values 1.02 | locus YBR021W, strain FUR4, hits give low values 1.07 | locus YBR023C, strain chs3, hits give low values 0.975 | locus YBR171W, strain sec66, hits give low values 0.993 | locus YBR229C, strain ROT2, hits give low values 1.01 | locus YBR231C, strain swc5, hits give low values 1 | locus YBR279W, strain paf1, hits give low values 0.991 | locus YCL011C, strain gbp2, hits give low values 0.985 | locus YCL016C, strain dcc1, hits give low values 0.99 | locus YCL029C, strain bik1, hits give low values 0.999 | locus YCL061C, strain MRC1, hits give low values 1 | locus YCL069W, strain vba3, hits give low values 0.995 | locus YCR088W, strain abp1, hits give low values 0.999 | locus YDL005C, strain med2, hits give low values 1.01 | locus YDL035C, strain GPR1, hits give low values 1.02 | locus YDL040C, strain nat1, hits give low values 1 | locus YDL074C, strain BRE1, hits give low values 1.02 | locus YDL101C, strain DUN1, hits give low values 0.997 | locus YDL185W, strain tfp1, hits give low values 0.954 | locus YDL192W, strain arf1, hits give low values 0.99 | locus YDR001C, strain nth1, hits give low values 0.994 | locus YDR069C, strain doa4, hits give low values 0.978 | locus YDR101C, strain arx1, hits give low values 1 | locus YDR137W, strain rgp1, hits give low values 1.01 | locus YDR150W, strain NUM1, hits give low values 1 | locus YDR159W, strain sac3, hits give low values 1.02 | locus YDR162C, strain NBP2, hits give low values 1.04 | locus YDR195W, strain ref2 0.965 | locus YDR297W, strain sur2, hits give low values 0.972 | locus YDR318W, strain mcm21, hits give low values 0.985 | locus YDR334W, strain swr1, hits give low values 0.996 | locus YDR335W, strain msn5, hits give low values 1 | locus YDR388W, hits give low values 0.988 | locus YDR392W, strain spt3, hits give low values 1.01 | locus YDR502C, strain sam2, hits give low values 0.986 | locus YEL003W, strain gim4, hits give low values 0.993 | locus YEL037C, strain rad23, hits give low values 0.998 | locus YEL061C, strain CIN8 (second series), hits give low values 0.987 | locus YER015W, strain faa2, hits give low values 0.988 | locus YER016W, strain bim1, hits give low values 0.995 | locus YER110C, hits give low values 0.987 | locus YER111C, strain swi4, hits give low values 0.994 | locus YER155C, strain BEM2 (second series), hits give low values 0.982 | locus YER155C, strain BEM2, hits give low values 1 | locus YER167W, strain BCK2, hits give low values 0.992 | locus YFR010W, strain ubp6, hits give low values 1.01 | locus YGL078C, strain dbp3, hits give low values 0.955 | locus YGL086W, strain mad1, hits give low values 0.987 | locus YGL167C, strain pmr1, hits give low values 0.994 | locus YGL173C, strain kem1, hits give low values 0.998 | locus YGL227W, strain vid30, hits give low values 0.986 | locus YGL240W, strain doc1, hits give low values 0.983 | locus YGL248W, strain PDE1, hits give low values 1.01 | locus YGL253W, strain hxk2, hits give low values 0.993 | locus YGR078C, strain PAC10, hits give low values 1 | locus YGR135W, strain pre9, hits give low values 0.963 | locus YGR229C, strain SMI1, hits give low values 0.989 | locus YGR252W, strain gcn5, hits give low values 1.04 | locus YHR013C, strain ard1, hits give low values 0.986 | locus YHR027C, strain rpn1, hits give low values 0.977 | locus YHR030C, strain SLT2, hits give low values 1.07 | locus YHR079C, strain IRE1 (second series), hits give low values 0.989 | locus YHR079C, strain IRE1, hits give low values 1.03 | locus YHR094C, strain hxt1, hits give low values 0.997 | locus YHR129C, strain ARP1, hits give low values 1.01 | locus YHR142W, strain chs7, hits give low values 1.04 | locus YHR200W, strain rpn10, hits give low values 0.996 | locus YIL066C, strain RNR3, hits give low values 1.02 | locus YIL073C, strain SPO22, hits give low values 0.964 | locus YIL125W, strain kgd1, hits give low values 0.947 | locus YIR030C, strain dcg1, hits give low values 0.985 | locus YJL092W, strain hpr5, hits give low values 1.01 | locus YJL095W, strain BCK1 (second series), hits give low values 0.991 | locus YJL095W, strain BCK1, hits give low values 0.995 and 1.03 | locus YJL115W, strain asf1, hits give low values 0.985 | locus YJL129C, strain trk1, hits give low values 1.02 | locus YJL134W, strain LCB3, hits give low values 0.998 | locus YJL154C, strain vps35, hits give low values 0.99 | locus YJL164C, strain tpk1, hits give low values 0.999 | locus YJL166W, strain qcr8, hits give low values 0.997 | locus YJL168C, strain set2, hits give low values 0.989 | locus YJL187C, strain SWE1 (second series), hits give low values 0.997
